Assay results reported in PubChem BioAssay (Tox21).
Where “and” joins values, the source holds several entries; their conditions need not be identical. Equal entries are not always repeated. Some structures have more than one record in an assay (separate samples or runs), and their calls can disagree. Calls of active or inactive are those of the source. Entries that show only a call come without a potency. Unless noted, calls follow the shape of the full dose curve.

tested on: not listed separately; experiment: qHTS assay to identify small molecule antagonists of the estrogen receptor alpha (ER-alpha) signaling pathway - cell viability counter screen (AID 743074); settings: ERalpha-bla HEK293 viability, CellTiter-Glo luminescence, 18 h; series mostly up to 69.4 µM;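 also: HEK293 cells carrying ER-alpha-UAS-bla reporter stimulated with 17beta-estradiol; nearly all actives have a fitted effect of over 45% in size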
Potency is read from the fitted curve at half-maximal effect.

Row | Structure (SMILES) | Potency
1 | c1ccc(P(c2ccccc2)c2ccccc2)cc1 | inactive
2 | CCC(C)c1ccc(O)cc1 (centres undefined) | inactive
3 | CC(C)=CC1C(C(=O)OCc2coc(Cc3ccccc3)c2)C1(C)C (centres undefined) | inactive
4 | O=[N+]([O-])c1c(Cl)c(Cl)c(Cl)c(Cl)c1Cl | inactive
5 | CC1(C)C(C=C(Cl)Cl)C1C(=O)OC(C#N)c1cccc(Oc2ccccc2)c1 (centres undefined) | inactive
6 | ClC1C(Cl)C(Cl)C(Cl)C(Cl)C1Cl (centres undefined) | inactive
7 | O=c1oc2ccccc2c(O)c1C(CC(O)c1ccc(-c2ccc(Br)cc2)cc1)c1ccccc1 (centres undefined) | inactive
8 | CCCCCc1cc(O)cc(O)c1 | inactive
9 | CCOc1cc(Oc2ccc(C(F)(F)F)cc2Cl)ccc1[N+](=O)[O-] | inactive
10 | Nc1ccc(-c2ccc(N)c(N)c2)cc1N | inactive
11 | Brc1ccc(Oc2cc(Br)c(Br)cc2Br)c(Br)c1 | inactive
12 | c1ccc(NNc2ccccc2)cc1 | inactive
13 | CCC(CC)Nc1c([N+](=O)[O-])cc(C)c(C)c1[N+](=O)[O-] | inactive
14 | CCCCN(CC)c1c([N+](=O)[O-])cc(C(F)(F)F)cc1[N+](=O)[O-] | inactive
15 | Oc1ccc(-c2ccccc2)cc1 | inactive
16 | c1nc[nH]n1 | inactive

Row | Structure (SMILES) | Potency
17 | CCC(C)c1cc([N+](=O)[O-])cc([N+](=O)[O-])c1O (centres undefined) | inactive
18 | C=CC(=O)OCCO | inactive
19 | Cc1c(COC(=O)[C@@H]2[C@H](/C=C(\Cl)C(F)(F)F)C2(C)C)cccc1-c1ccccc1 | 26.9 µM (active)
20 | N#CCCCl | inactive
21 | CC(C)N(C(=O)SCC(Cl)=C(Cl)Cl)C(C)C | inactive
22 | Cc1cc(C)cc(C)c1 | inactive
23 | O=C(CCl)c1ccccc1 | inactive
24 | CCCCNC(=O)n1c(NC(=O)OC)nc2ccccc21 | inactive
25 | CCOC(=O)C(C)OC(=O)c1cc(Oc2ccc(C(F)(F)F)cc2Cl)ccc1[N+](=O)[O-] (centres undefined) | inactive
26 | CCC(C)(c1ccc(O)cc1)c1ccc(O)cc1 | inactive
27 | Cc1ccc(N)c(N)c1 | inactive
28 | CCC(=O)O[C@H]1CC[C@H]2[C@@H]3CCC4=CC(=O)CC[C@]4(C)[C@H]3CC[C@]12C | inactive
29 | S=C1NCCN1 | inactive
30 | CC(C)C(=O)OCC(C)(C)C(OC(=O)C(C)C)C(C)C (centres undefined) | inactive
31 | CNC(=O)Oc1cccc2c1OC(C)(C)O2 | inactive
32 | CCOc1cc(C=O)ccc1O | inactive

molecular target: Estrogen receptor (Homo sapiens) (UniProt P03372); experiment: qHTS assay to identify small molecule agonists of the estrogen receptor alpha (ER-alpha) signaling pathway (AID 743075); settings: HEK293 ER-alpha-UAS-bla, beta-lactamase FRET ratio, 18 h; series mostly up to 70.1 µM;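 also: HEK293 GripTite cells with ER-alpha and UAS-driven beta-lactamase reporter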
Sequence (P03372 whole entry, looked up): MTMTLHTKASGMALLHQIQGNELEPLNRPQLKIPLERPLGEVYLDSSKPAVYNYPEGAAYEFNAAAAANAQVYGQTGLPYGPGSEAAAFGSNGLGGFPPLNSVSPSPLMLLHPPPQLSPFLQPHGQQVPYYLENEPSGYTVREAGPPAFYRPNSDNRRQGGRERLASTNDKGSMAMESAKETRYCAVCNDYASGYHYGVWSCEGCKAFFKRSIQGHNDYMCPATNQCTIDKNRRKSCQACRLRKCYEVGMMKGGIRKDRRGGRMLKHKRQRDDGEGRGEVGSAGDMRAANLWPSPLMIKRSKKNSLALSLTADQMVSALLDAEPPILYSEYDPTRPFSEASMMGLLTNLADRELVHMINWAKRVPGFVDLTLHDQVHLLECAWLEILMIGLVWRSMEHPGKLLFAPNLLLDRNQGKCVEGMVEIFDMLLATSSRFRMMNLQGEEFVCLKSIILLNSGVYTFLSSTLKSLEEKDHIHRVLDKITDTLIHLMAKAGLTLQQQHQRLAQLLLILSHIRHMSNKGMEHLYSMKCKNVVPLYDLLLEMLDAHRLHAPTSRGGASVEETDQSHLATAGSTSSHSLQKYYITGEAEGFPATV

Row | Structure (SMILES) | Potency
33 | O=[N+]([O-])c1ccc(O)c([N+](=O)[O-])c1 | inactive
34 | c1ccc(P(c2ccccc2)c2ccccc2)cc1 | inactive
35 | CC(C)=CC1C(C(=O)OCc2coc(Cc3ccccc3)c2)C1(C)C (centres undefined) | inactive
36 | O=[N+]([O-])c1c(Cl)c(Cl)c(Cl)c(Cl)c1Cl | inactive
37 | CC1(C)C(C=C(Cl)Cl)C1C(=O)OC(C#N)c1cccc(Oc2ccccc2)c1 (centres undefined) | inactive
38 | O=c1oc2ccccc2c(O)c1C(CC(O)c1ccc(-c2ccc(Br)cc2)cc1)c1ccccc1 (centres undefined) | inactive
39 | CCOc1cc(Oc2ccc(C(F)(F)F)cc2Cl)ccc1[N+](=O)[O-] | inactive
40 | Brc1ccc(Oc2cc(Br)c(Br)cc2Br)c(Br)c1 | inactive
41 | c1nc[nH]n1 | inactive
42 | CCC(C)c1cc([N+](=O)[O-])cc([N+](=O)[O-])c1O (centres undefined) | inactive
43 | Cc1c(COC(=O)[C@@H]2[C@H](/C=C(\Cl)C(F)(F)F)C2(C)C)cccc1-c1ccccc1 | inactive
44 | C#CCOS(=O)OC1CCCCC1Oc1ccc(C(C)(C)C)cc1 (centres undefined) | inactive and 2.75 µM [inconclusive] (active)
45 | CCCCNC(=O)n1c(NC(=O)OC)nc2ccccc21 | inactive
46 | CCOC(=O)C(C)OC(=O)c1cc(Oc2ccc(C(F)(F)F)cc2Cl)ccc1[N+](=O)[O-] (centres undefined) | inactive
47 | CCC(C)(c1ccc(O)cc1)c1ccc(O)cc1 | 195 nM [inconclusive] (active) and 1.95 µM [inconclusive] (active)
48 | CCC(=O)O[C@H]1CC[C@H]2[C@@H]3CCC4=CC(=O)CC[C@]4(C)[C@H]3CC[C@]12C | 3.23 µM [inconclusive] (active) and 3.47 µM [inconclusive] (active)
49 | CC(C)C(=O)OCC(C)(C)C(OC(=O)C(C)C)C(C)C (centres undefined) | 6.92 µM [inconclusive] (active)
50 | CNC(=O)Oc1cccc2c1OC(C)(C)O2 | inactive

molecular target: Estrogen receptor (Homo sapiens) (UniProt P03372); experiment: qHTS assay to identify small molecule agonists of the estrogen receptor alpha (ER-alpha) signaling pathway using the BG1 cell line (AID 743079; active = well fitted activation curve with a large enough effect in the repeat runs; inconclusive = weak or mixed curves, or effect the other way; inactive = no such curve, though single readings can be large or run the other way; also: nearly all actives have a fitted effect of over 20% in size); settings: BG1Luc4E2 cells, ERE-luciferase agonist, 22 h; series mostly up to 70.3 µM

Row | Structure (SMILES) | Potency
51 | c1ccc(P(c2ccccc2)c2ccccc2)cc1 | inactive
52 | CC(C)=CC1C(C(=O)OCc2coc(Cc3ccccc3)c2)C1(C)C (centres undefined) | inactive
53 | O=[N+]([O-])c1c(Cl)c(Cl)c(Cl)c(Cl)c1Cl | inactive
54 | CC1(C)C(C=C(Cl)Cl)C1C(=O)OC(C#N)c1cccc(Oc2ccccc2)c1 (centres undefined) | inactive
55 | O=c1oc2ccccc2c(O)c1C(CC(O)c1ccc(-c2ccc(Br)cc2)cc1)c1ccccc1 (centres undefined) | inactive
56 | Brc1ccc(Oc2cc(Br)c(Br)cc2Br)c(Br)c1 | inactive and 61.6 µM (active)
57 | c1nc[nH]n1 | inactive
58 | CCC(C)c1cc([N+](=O)[O-])cc([N+](=O)[O-])c1O (centres undefined) | inactive
59 | Cc1c(COC(=O)[C@@H]2[C@H](/C=C(\Cl)C(F)(F)F)C2(C)C)cccc1-c1ccccc1 | inactive
60 | CCCCNC(=O)n1c(NC(=O)OC)nc2ccccc21 | 34.4 µM (active)
61 | CCC(C)(c1ccc(O)cc1)c1ccc(O)cc1 | 243 nM (active) and 273 nM (active)
62 | CCC(=O)O[C@H]1CC[C@H]2[C@@H]3CCC4=CC(=O)CC[C@]4(C)[C@H]3CC[C@]12C | 22.7 nM (active) and 34.4 nM (active)
63 | CC(C)C(=O)OCC(C)(C)C(OC(=O)C(C)C)C(C)C (centres undefined) | 12.2 µM (active)
64 | CNC(=O)Oc1cccc2c1OC(C)(C)O2 | inactive
